Source: PubChem BioAssay (NCATS)
Records with an inconclusive call do not appear. A call without a number means that no potency is given here. Active and inactive are the calls of the source. Unless noted, calls follow the shape of the full dose curve.

Columns and labels:
[1] = Primary qHTS for Huh7 cytotoxicity: counterscreen for inhibitors of MERS-S pseudotyped particle cell entry (AID 1479147); also: potency is read from the fitted curve at half-maximal effect
[2] = Primary qHTS for inhibitors of MERS-S pseudo-typed particle cell entry (AID 1479149); also: nearly all actives have a fitted effect of over 60% in size; also: potency is read from the fitted curve at half-maximal effect
[3] = Primary qHTS for Vero E6 cytotoxicity: counterscreen for inhibitors of SARS-S pseudo-typed particle cell entry (AID 1479150); also: potency is read from the fitted curve at half-maximal effect
[4] = Confirmatory qHTS for VERO E6 Cytotoxicity Assay: Counterscreen for SARS-CoV-2 CPE Assay (AID 1508605); also: series mostly up to about 20 µM; nearly all actives have a fitted effect of over 60% in size
[5] = Confirmatory qHTS for activators (rescue) of SARS-CoV-2 Cytopathic Effect (CPE) (AID 1508606); also: potency is read from the fitted curve at half-maximal effect; nearly all actives have a fitted effect of over 70% in size
[6] = Primary qHTS for inhibitors of La Crosse Virus (LACV) - induced cell death in SH-SY5Y cells (AID 1508616; active = well fitted inhibition curve with a large enough effect;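 also: top concentration of the series differs between compounds; higher means more rescue of cells from virus-induced death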)
Method in brief: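 SH-SY5Y, 6000 cells/well; cpd via pin tool in DMSO; LACV 0.01 MOI; 6 d 37C 5% CO2; ATPLite, 5 min RT; luminescence normalized to ±virus DMSO controls.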

For `CCCCN1CCCC[C@H]1C(=O)Nc1c(C)cccc1C`, the Potency [1] was “inactive”, the Potency [2] was “inactive” and the Potency [3] was “inactive”.

For `O=c1[nH]c(=O)n([C@H]2C[C@H](O)[C@@H](CO)O2)cc1C(F)(F)F`, the Potency [1] was “inactive”, the Potency [2] was 10 µM (active) and the Potency [3] was “inactive”.

With `OC(CCN1CCCCC1)(c1ccccc1)c1ccccc1` the Potency [1] was “inactive”, the Potency [2] was “inactive” and the Potency [3] was “inactive”.

In the case of `O=C1CC2(CCCC2)CC(=O)N1CCCCN1CCN(c2ncccn2)CC1`, the Potency [1] is reported as “inactive”, the Potency [2] is reported as “inactive” and the Potency [3] is reported as “inactive”.

In the case of `C#CC1(O)CC[C@H]2[C@@H]3CCC4=CCCC[C@@H]4[C@H]3CC[C@@]21C` (stereo not given in full), the Potency [1] is reported as “inactive”, the Potency [2] is reported as “inactive” and the Potency [3] is reported as “inactive”.

With `NC(=O)Cc1cccc(C(=O)c2ccccc2)c1N` the Potency [1] was “inactive”, the Potency [2] was “inactive” and the Potency [3] was “inactive”.

In the case of `COc1ccccc1OC(=O)Oc1ccccc1OC`, the Potency [1] is reported as “inactive”, the Potency [2] is reported as “inactive” and the Potency [3] is reported as “inactive”.

For `CCCC(=O)O[C@]1(C(=O)CC)CC[C@H]2[C@@H]3CCC4=CC(=O)CC[C@]4(C)[C@H]3[C@@H](O)C[C@@]21C`, the Potency [1] was “inactive”, the Potency [2] was “inactive” and the Potency [3] was “inactive”.

With `Cc1c(-c2ccccc2)oc2c(C(=O)OCCN3CCCCC3)cccc2c1=O` the Potency [1] was “inactive”, the Potency [2] was “inactive” and the Potency [3] was “inactive”.

With `CCCCCCCCCCCCOS(=O)(=O)O` the Potency [1] was “inactive”, the Potency [2] was “inactive” and the Potency [3] was “inactive”.

With `COc1ccc(C(Cl)=C(c2ccc(OC)cc2)c2ccc(OC)cc2)cc1` the Potency [1] was “inactive”, the Potency [2] was “inactive” and the Potency [3] was “inactive”.

With `CCOC(=O)c1cc(=O)c2c(OCC(COc3cccc4oc(C(=O)OCC)cc(=O)c34)OC(=O)[C@@H](N)CCCCN)cccc2o1` the Potency [1] was “inactive”, the Potency [2] was “inactive” and the Potency [3] was “inactive”.

In the case of `O=C(O)c1ccccc1Nc1cc(Cl)ccc1C(=O)O`, the Potency [1] is reported as “inactive”, the Potency [2] is reported as “inactive” and the Potency [3] is reported as “inactive”.

With `CC1CC(=O)NN=C1c1ccc(NCC(C)(C)NCC(O)COc2cc(Cl)ccc2C#N)cc1` (stereo not given) the Potency [1] was “inactive”, the Potency [2] was “inactive” and the Potency [3] was “inactive”.

In the case of `C(=C\c1ccccc1)/CN1CCN(C(c2ccccc2)c2ccccc2)CC1`, the Potency [1] is reported as “inactive”, the Potency [2] is reported as “inactive” and the Potency [3] is reported as “inactive”.

In the case of `CCN1C(=O)c2ccccc2C1Nc1ccc(OCCN2CCCCC2)cc1` (stereo not given), the Potency [1] is reported as “inactive”, the Potency [2] is reported as “inactive” and the Potency [3] is reported as “inactive”.

With `OCc1ccccc1O` the Potency [1] was “inactive”, the Potency [2] was “inactive” and the Potency [3] was “inactive”.

For `Cc1ncc(COP(=O)(O)O)c(C=O)c1O`, the Potency [1] was “inactive”, the Potency [2] was “inactive” and the Potency [3] was “inactive”.

In the case of `O=C(NC1CCN(CCc2c[nH]c3ccccc23)CC1)c1ccccc1`, the Potency [1] is reported as “inactive”, the Potency [2] is reported as “inactive” and the Potency [3] is reported as “inactive”.

In the case of `CN(C)CCN(Cc1ccccc1)c1ccccn1`, the Potency [1] is reported as “inactive”, the Potency [2] is reported as “inactive” and the Potency [3] is reported as “inactive”.

For `NS(=O)(=O)c1cc2c(cc1Cl)CN(C1CCCCC1)C2=O`, the Potency [1] was “inactive”, the Potency [2] was “inactive” and the Potency [3] was “inactive”.

With `C[C@@H]1CCC[C@H](C)N1CCCC(O)(c1ccccc1)c1ccccn1` (stereo not given in full) the Potency [1] was “inactive”, the Potency [2] was “inactive” and the Potency [3] was “inactive”.

For `CCN(CC)CCOc1ccccc1C(=O)CCc1ccccc1`, the Potency [1] was “inactive”, the Potency [2] was “inactive” and the Potency [3] was “inactive”.

In the case of `CN1CCC(=C2c3ccccc3CCc3sccc32)CC1`, the Potency [1] is reported as “inactive”, the Potency [2] is reported as 10 µM (active) and the Potency [3] is reported as “inactive”. The Potency [4] was “inactive” and the Potency [5] was 11.2 µM (active).

In the case of `CCOc1ccc(Cc2nccc3cc(OCC)c(OCC)cc23)cc1OCC`, the Potency [1] is reported as 12.6 µM (active), the Potency [2] is reported as 3.55 µM (active) and the Potency [3] is reported as 17.8 µM (active).

In the case of `NS(=O)(=O)c1cc2c(cc1Cl)NCNS2(=O)=O`, the Potency [1] is reported as “inactive” and the Potency [3] is reported as “inactive”.

With `COc1ccc2c(c1)C(=O)N(CCc1ccc(S(=O)(=O)NC(=O)NC3CCCCC3)cc1)C(=O)C2(C)C` the Potency [1] was “inactive” and the Potency [3] was “inactive”.

For `CN(Cc1cc(Br)cc(Br)c1N)C1CCCCC1`, the Potency [1] was “inactive”, the Potency [2] was “inactive” and the Potency [3] was “inactive”.

In the case of `CN(C)[C@@H](CCOc1cccc2ccccc12)c1ccccc1`, the Potency [1] is reported as “inactive”, the Potency [2] is reported as 20 µM (active) and the Potency [3] is reported as “inactive”. The Potency [4] was “inactive” and the Potency [5] was 10 µM (active).

With `NS(=O)(=O)c1cc(C(=O)O)c(NCc2ccco2)cc1Cl` the Potency [1] was “inactive”, the Potency [2] was “inactive” and the Potency [3] was “inactive”.

In the case of `CCCCCOc1ccccc1/C(=C\SC)n1ccnc1`, the Potency [1] is reported as “inactive” and the Potency [3] is reported as “inactive”.

For `C#C[C@]1(O)CC[C@H]2[C@@H]3CCC4=CC(=O)CCC4=C3C=C[C@@]21CC`, the Potency [1] was “inactive”, the Potency [2] was “inactive” and the Potency [3] was “inactive”. The outcome [6] was “inactive”.

With `CN(C)CCOC1=Cc2ccccc2Sc2ccc(Cl)cc21` the Potency [1] was “inactive” and the Potency [3] was “inactive”.

For `COc1ccccc1N1CCN(CC(O)COc2cccc3ccccc23)CC1` (stereo not given), the Potency [1] was “inactive” and the Potency [3] was “inactive”.

With `C=C1C(=C/C=C2\CCC[C@]3(C)[C@@H]([C@H](C)/C=C/[C@@H](O)C4CC4)CC[C@@H]23)C[C@@H](O)C[C@@H]1O` the Potency [1] was “inactive” and the Potency [3] was “inactive”.

With `OCCN1CCN(CCCN2c3ccccc3C=Cc3ccccc32)CC1` the Potency [1] was “inactive” and the Potency [3] was “inactive”.

For `COc1cc(N)c(Cl)cc1C(=O)NC1CCN(Cc2ccccc2)CC1`, the Potency [1] was “inactive” and the Potency [3] was “inactive”.

With `CCCCCC(=O)O[C@]1(C(C)=O)CC[C@H]2[C@@H]3CCC4=CC(=O)CC[C@]4(C)[C@H]3CC[C@@]21C` the Potency [1] was “inactive” and the Potency [3] was “inactive”.
